# Shown are actives, neighbours in structure and some others; about 22% of the full set was active somewhere.
# CYP2C19 inhib: blockers of cytochrome P450 2C19 activity – biochemical, luminescence, ADME assay, primary screen | actives 21% (n = 96,000) | AID 778, 2007 | P33261 | CYP2C19 Supersomes, luciferin-H EGE luminescence, 30 min | inhibition, % at 5 µM;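 active = CYP2C19 inhibition above a set limit at 5 µM in the primary screen, cut at about 50% in these data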;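 also: plate controls were negative control wells for no effect and 2.5 mM tranylcypromine positive control for full effect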
# Target sequence (P33261 whole entry, looked up): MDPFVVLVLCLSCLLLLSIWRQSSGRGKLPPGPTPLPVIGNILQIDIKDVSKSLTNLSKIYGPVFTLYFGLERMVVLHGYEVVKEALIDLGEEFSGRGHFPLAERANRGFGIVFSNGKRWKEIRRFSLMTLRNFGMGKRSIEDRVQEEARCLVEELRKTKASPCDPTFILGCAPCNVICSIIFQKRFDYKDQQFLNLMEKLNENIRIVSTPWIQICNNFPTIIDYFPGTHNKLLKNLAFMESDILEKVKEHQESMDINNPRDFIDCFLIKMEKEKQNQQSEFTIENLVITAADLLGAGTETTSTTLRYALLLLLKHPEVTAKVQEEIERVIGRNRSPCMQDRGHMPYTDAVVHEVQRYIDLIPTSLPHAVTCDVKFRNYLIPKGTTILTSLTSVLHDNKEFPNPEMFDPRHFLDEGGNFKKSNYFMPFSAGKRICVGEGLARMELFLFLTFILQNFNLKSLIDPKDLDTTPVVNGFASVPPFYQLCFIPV
# CYP2C19 act: human CYP2C19 activators, primary screen, biochemical, luminescence; Cytochrome P450 2C19 (Homo sapiens), P33261; 96,000 tested, under 10 active; activation factor at 5 µM; AID 1025, 2008; recombinant CYP2C19, luciferin-H EGE luminescence; hits give high values; 0 = fully inhibited enzyme, 1 = untreated enzyme;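 active = activation factor of at least 2 at 5 µM in the primary screen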;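 also: 0 = wells with 2.5 mM tranylcypromine and 1 = vehicle-only wells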
# CYP2C9 activ: human CYP2C9 activators, primary screen, biochemical, luminescence; actives 1.4% (n = 96,000); activation factor at 5 µM; Cytochrome P450 2C9 (Homo sapiens), P11712; AID 1024, 2008; recombinant CYP2C9, luciferin-H conversion; hits give high values; factor 1 = untreated enzyme, 0 = blocked;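 active = activation factor of 2 or more for CYP2C9 at a 5 µM dose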;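 also: 0 = sulfaphenazole-blocked wells and 1 = vehicle-only wells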
# CYP2C9 inh: blockers of cytochrome P450 2C9 activity – biochemical, luminescence, ADME assay, primary screen. inhibition, % at 5 µM. AID 777, 2007. P11712. CYP2C9 Supersomes, luciferin-H conversion. actives 20% (n = 96,000);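 active = blocking of liver enzyme CYP2C9 beyond about 50% at 5 µM, limit read from the data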
# Measles CPE: compounds protecting cells from measles virus cytopathic effect, primary screen, measles RdRp inhibitor project, single point, MLSMR library, absorbance; Measles virus-infected cells, CPE protection; protection (pct of control), % at 4 µM; actives 1.5% (n = 140,000); in the data active = protection mostly above about 24%, no sharp cut-off; inactive = mostly below about 26%
# * hit, by the source's call; nt = no result shown.
SMILES,CYP2C19 inhib,CYP2C19 act,CYP2C9 activ,CYP2C9 inh,Measles CPE
CN1CCN(C(=O)c2ccccc2NC(=O)c2cccs2)CC1,-4,1,1,2,45*
N=C1/C(=C/c2cccs2)C(=O)N=C2SN=C(SCc3ccccc3)N12,11,0.9,0.1,93*,28
CCCCOC(=O)CCc1nc2ccccc2[nH]1,50*,0.5,1.1,-6,1
Cc1cccc(NC(=S)NCc2ccc3c(c2)OCO3)c1C,nt,nt,nt,nt,6
CCn1c(SCC(=O)N/N=C/c2ccc(O)c(OC)c2)nc2ccccc21,nt,nt,nt,nt,24
Cc1nc2ncnn2c(C)c1Cc1ccccc1Cl,87*,0.1,1,4,20
CCOc1cc(C(=O)N2CCOCC2)ccc1OCc1ccccc1,-3,1,0.9,6,12
CC(C)C(=O)Nc1cc(S(=O)(=O)Nc2ccc(Cl)cc2)ccc1Cl,nt,nt,nt,nt,45*
Cc1nn2c(N3CCOCC3)c3c(nc2c1-c1ccccc1)CCCC3,-8,1.1,0.2,77*,21
CC12C(=O)N(Cc3ccccc3)C(=O)C1C1C=CC2C1 (stereo not drawn),89*,0.1,0.8,20,12
O=C(Oc1ccc2c(=O)c(Cl)coc2c1)c1ccncc1,75*,0.3,0.2,77*,9
Cc1ccc(-n2c(-c3c(-c4ccccc4)noc3C)n[nH]c2=S)cc1,62*,0.4,0.3,68*,4
CN1CCOCCOCCN(C)C1=O,6,0.9,1,0,10
CC(=O)/C(=N/Nc1cccc(Cl)c1)N1CCOCC1,72*,0.3,0.4,65*,23
Nc1c(-c2ccccc2)cnn1C1CCS(=O)(=O)C1 (stereo not drawn),4,1,1,-1,6
C=CCOC(=O)C1=C(C)OC(N)=C(C#N)C1c1ccoc1 (stereo not drawn),82*,0.2,0.7,34,7
CCOC(=O)C(=O)NC(C)CCc1ccccc1 (stereo not drawn),nt,nt,nt,nt,12
C=CCn1c(SCC(=O)Nc2ccccc2)nc2scc(-c3cccs3)c2c1=O,83*,0.2,0,100*,4
CC(C)CNS(=O)(=O)c1ccc(S(=O)(=O)N2CCN(CCC#N)CC2)cc1,7,0.9,0.7,26,15
CC1=CC(C)(C)[N+](C)=CN1c1ccccc1,nt,nt,nt,nt,5
CCCc1cc(=O)[nH]c(SCC(=O)c2cc(C)n(C(C)COC)c2C)n1 (stereo not drawn),nt,nt,nt,nt,45*
Cc1cnc(C(=O)Nc2cccc(S(=O)(=O)N(C)C)c2)cn1,nt,nt,nt,nt,10
Cc1nnc(SCC(=O)NC(C)(C)C)n1C1CCCCC1,nt,nt,nt,nt,6
O=C(CSc1nnc(Cn2nnc3ccccc32)o1)Nc1ccc(Cl)cc1,nt,nt,nt,nt,28
CC(C)(C)c1ccc(S(=O)(=O)CC(O)CSc2nc3c(cc2C#N)CCCC3)cc1 (stereo not drawn),36,0.6,0.2,78*,6
SMILES,CYP2C19 inhib,CYP2C19 act,CYP2C9 activ,CYP2C9 inh,Measles CPE
C=CCn1c(SCC(=O)Nc2ncc(Cc3ccc(Br)cc3)s2)nnc1-c1ccncc1,33,0.7,1,-1,8
CCC/C(O)=C1\C(=O)CC(C)(C)CC1=Nc1ccc(OC)cc1OC,97*,0,0.1,95*,4
Cc1ccc(C(=O)NNC(=S)NC(=O)COc2ccccc2)cc1,32,0.7,0.2,78*,15
Cc1nn(Cc2c(F)cccc2Cl)c(C)c1NC(=O)C1CC1,nt,nt,nt,nt,6
NC(=O)c1ccc(N2CCCCC2)c(N2C(=O)C3CC=CCC3C2=O)c1 (stereo not drawn),50*,0.5,0.7,31,21
O=C(C1CCN(S(=O)(=O)c2cccc3cccnc23)CC1)N1CC=C(c2ccccc2)CC1,75*,0.2,1.3,-31,12
CCOC(=O)C(C(=O)Nc1nc2ccccc2s1)C1CCCCC1 (stereo not drawn),38,0.6,0.1,92*,14
Cn1c(SCc2ccccc2Cl)nnc1-c1cnccn1,77*,0.2,0.9,9,8
CCOC(=O)CC(=O)CSc1nc(C)cc(C)c1C#N,70*,0.3,0.7,34,10
O=C(Nc1ccc2nsnc2c1)c1cccs1,55*,0.4,0.8,22,14
CCOC(=O)N1CCC(N2CC34C=CC(O3)C(C(=O)Nc3ccc(OCC)cc3)C4C2=O)CC1 (stereo not drawn),-8,1.1,0.9,15,19
COc1ccc(C(=O)NCCN2CCOCC2)cc1OC,nt,nt,nt,nt,13
Cc1ccc(Cl)cc1N1CCN(CC(=O)Nc2ccc3[nH]c(=O)[nH]c3c2)CC1,13,0.9,1.2,-21,12
O=C(O)c1cc2n(n1)C(C(F)(F)F)CC(c1ccco1)N2 (stereo not drawn),5,0.9,0.4,62*,2
CC(=O)/C(C#N)=C1\NC(=O)C(Cc2ccc(C)c(C)c2)S1 (stereo not drawn),-5,1.1,0.1,94*,69*
COCCn1nnnc1C(c1ccc2ncccc2c1)N1CCc2ccccc21 (stereo not drawn),94*,0.1,0.2,80*,nt
Cc1noc(NS(=O)(=O)c2ccc(NC(=O)CSc3nc4ccccc4s3)cc2)c1C,-20,1.2,1.1,-14,4
CN(Cc1ccccc1)C(=O)CSc1nc2ccccc2c(=O)n1Cc1ccco1,97*,0,0,100*,4
COc1cc(N=c2ssnc2Cl)c(OC)cc1Cl,-5,1,0.2,78*,8
Cc1ccc(S(=O)(=O)Cc2ccc(C(=O)N3CCCC3)o2)cc1,58*,0.4,0.8,19,6
CCC(CC)NC(=O)C1CCN(S(=O)(=O)c2cccs2)CC1,24,0.8,0.6,41,12
CC(C)NC(=S)Nc1ccc2cn[nH]c2c1,nt,nt,nt,nt,15
CC1CCCCC1NC(=O)c1ccc2c(c1)[nH]c(=O)n2C1CCCC1 (stereo not drawn),43,0.6,0.2,76*,22
CCOC(=O)N1CCC(N2C(=O)c3ccccc3C2Nc2ccc3c(c2)OCCO3)CC1 (stereo not drawn),33,0.7,0.5,47,10
CCn1c(SCc2ccc(C(=O)Nc3cc(C)cc(C)c3)cc2)nnc1-c1ccncc1,44,0.6,0.6,42,18
Cc1ccc2nc(N/N=C\c3ccc([N+](=O)[O-])o3)nc(-c3ccccc3)c2c1,73*,0.3,0.1,87*,12
CC(C)(C)C(=O)NCCn1ccc2ccccc21,97*,0,0.6,42,15
O=C(NCc1cn(-c2ccccc2)nc1-c1ccccc1)c1cccc([N+](=O)[O-])c1,nt,nt,nt,nt,21
C/C(=N\NC(=O)c1ccc(=O)[nH]n1)c1cccnc1,nt,nt,nt,nt,10
O=C(NC(CSCc1ccccc1)C(=O)N/N=C/c1ccc(O)cc1O)c1ccc([N+](=O)[O-])cc1 (stereo not drawn),23,0.8,0.7,26,20
